This passage reports AC50 and outcome results from PubChem BioAssay (EPA / NIEHS).

The nature of assay [1]: ATG_Sox_CIS: Attagene CIS-FACTORIAL HepG2 Assay for human SRY-box transcription factor (SOX) (AID 2282960). Particulars: HepG2 Attagene cis-factorial SOX reporter, mRNA; actives raise or lower the signal. In a few lines:
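HepG2, cis reporter units, 24 h exposure. Reporter mRNA: RT-PCR → FAM labelling → HpaI → CE fluorescence. Bidirectional fit vs DMSO.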

Assay [2] addresses Transcription factor Sp1 (Homo sapiens) (UniProt P08047). As to the kind of experiment: ATG_Sp1_CIS: Attagene CIS-FACTORIAL HepG2 Assay for human Specificity Protein 1 (Sp1) (AID 2282961). Particulars: HepG2 Sp1 cis-reporter transcription, actives raise or lower the signal. The method, boiled down:
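Liver-derived HepG2 cells, cis-element reporter library, 24 h treatment; RNA isolated, cDNA amplified with reporter-specific primers, FAM-labeled fragments sized on capillary analyzer. DMSO baseline, bidirectional curve fit.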

The nature of assay [3]: ATG_SREBP_CIS: Attagene CIS-FACTORIAL HepG2 Assay for human Sterol Regulatory Element Binding (SREBP) (AID 2282962). Particulars: HepG2 Attagene cis-factorial SREBP reporter, mRNA; actives raise or lower the signal. The method, boiled down: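 Readout: fluorescent reporter-transcript peaks resolved by capillary electrophoresis after RT-PCR. Cells were human HepG2 carrying transfected cis-promoter reporter constructs, dosed for 24 h. Gain or loss of signal was fitted against DMSO controls.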

Assay [4] concerns the target Signal transducer and activator of transcription 3 (Homo sapiens) (UniProt P40763). As to the kind of experiment: ATG_STAT3_CIS: Attagene CIS-FACTORIAL HepG2 Assay for human Signal Transducer and Activator of Transcription 3 (STAT3) (AID 2282963). Particulars: HepG2, Attagene cis-factorial STAT3 reporter transcription; actives raise or lower the signal. The method, boiled down:
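Readout: fluorescent reporter mRNA fragments resolved by capillary electrophoresis. Setup: HepG2 transfected with MRTUs reporting endogenous transcription-factor activity, dosed 24 h. Gain or loss of signal fitted bidirectionally against DMSO control.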

Assay [5] is described as follows: ATG_TA_CIS: Attagene CIS-FACTORIAL HepG2 Assay for human TA Basal Promoter (AID 2282964). Particulars: HepG2 Attagene CIS-factorial TA basal promoter reporter; actives raise or lower the signal. In a few lines: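 Steps: transfect HepG2 with MRTUs; dose 24 h; isolate RNA, DNase-treat, reverse-transcribe; PCR and FAM-label reporter cDNA; digest with HpaI 2h at 37 C; run capillary electrophoresis. Activity fitted both directions against DMSO.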

A short description of assay [6]: ATG_TCF_b_cat_CIS: Attagene CIS-FACTORIAL HepG2 Assay for human T-Cell-Factor with beta-catenin (TCF/b-cat) (AID 2282965). Particulars: HepG2 TCF/beta-catenin cis-reporter transcription, actives raise or lower the signal. In a few lines: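 Cells of the HepG2 line carry transiently transfected reporter units whose promoters respond to endogenous factors. Twenty-four hours post-dosing, reporter mRNA induction is measured by fluorescent RT-PCR and capillary electrophoresis, with DMSO as baseline.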

The nature of assay [7]: ATG_TAL_CIS: Attagene CIS-FACTORIAL HepG2 Assay for human TAL Basal Promoter (AID 2282966).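 Also: background control endpoint measuring basal TAL promoter reporter mRNA not a specific factor.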 As to conditions: HepG2 Attagene cis-factorial TAL promoter reporter; actives raise or lower the signal. The method, boiled down:
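Transiently transfected HepG2 (cis-regulated reporter units), 24 h treatment, mRNA read by fluorescent CE after RT-PCR; bidirectional fit, DMSO baseline.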

The nature of assay [8]: ATG_TGFb_CIS: Attagene CIS-FACTORIAL HepG2 Assay for human Transforming Growth Factor (TGF) (AID 2282967). As to conditions: HepG2 Attagene CIS TGFb reporter, mRNA transcription; actives raise or lower the signal. In a few lines: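 Cells were dosed for 24 hours, after which total RNA was reverse-transcribed and reporter sequences amplified, labeled and sized by capillary electrophoresis. Activity was fitted in both directions against DMSO.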

The nature of assay [9]: ATG_VDRE_CIS: Attagene CIS-FACTORIAL HepG2 Assay for human Vitamin D Receptor Element (VDRE) (AID 2282968). Particulars: HepG2 VDRE cis-reporter transcription, actives raise or lower the signal. In a few lines: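 Transient MRTU transfection of HepG2, 24 h compound exposure. Readout: reporter transcripts via RT-PCR and capillary electrophoresis, fluorescence. Bidirectional fit vs DMSO.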

In assay [10] the target is Nuclear receptor subfamily 1 group I member 3 (Homo sapiens) (UniProt Q14994). As to the kind of experiment: ATG_CAR_TRANS: Attagene TRANS-FACTORIAL HepG2 Assay for human Constitutive Androstane Receptor (CAR) (AID 2282969; active = hit-call score of the fitted dose curve at least 0.9, where 1 is the maximum;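 also: activators raise reporter mRNA above DMSO so AC50 marks induction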). As to conditions: HepG2 Attagene TRANS-FACTORIAL CAR reporter. The method, boiled down:
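Transiently transfected HepG2, multiplex TRANS reporters (CAR-Gal4 chimera driving GAL4-UAS reporter). 24 h dosing. Readout: reporter transcript by RT-PCR + capillary electrophoresis, fluorescence intensity; positive direction vs DMSO.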

Assay [11] deals with Steroid hormone receptor ERR1 (Homo sapiens) (UniProt P11474). As to the kind of experiment: ATG_ERRa_TRANS: Attagene TRANS-FACTORIAL HepG2 Assay for human Estrogen-Related Receptor alpha (ERRa) (AID 2282971; active = hit-call score of the fitted dose curve at least 0.9, where 1 is the maximum). Particulars: HepG2 Attagene TRANS reporter, ERRa transactivation. The method, boiled down:
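HepG2 cells transiently transfected with multiplexed GAL4-UAS reporter units reading chimeric ERRa-Gal4 activity; 24 h compound exposure. Reporter mRNA measured by RT-PCR, 6-FAM labelling, HpaI digest and capillary electrophoresis; gain of signal fitted versus DMSO baseline.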

Assay [12] addresses X-box-binding protein 1 (Homo sapiens) (UniProt P17861). Put plainly: ATG_Xbp1_CIS: Attagene CIS-FACTORIAL HepG2 Assay for human X-box Binding Protein 1 (XBP1) (AID 2282972). Particulars: HepG2 XBP1 cis-element reporter, Attagene multiplex; actives raise or lower the signal. The method, boiled down: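 Read-out: fluorescent reporter mRNA fragments resolved by capillary electrophoresis after RT-PCR. Human HepG2 liver cells carried transfected cis-promoter reporter units and were exposed to chemicals for 24 hours. Gain or loss of signal fitted relative to DMSO baseline.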

The nature of assay [13]: ATG_M_19_TRANS: Attagene TRANS-FACTORIAL HepG2 Assay for M19 Transcription Factor (Internal Marker) (AID 2282974; active = hit-call score of the fitted dose curve at least 0.9, where 1 is the maximum). Particulars: HepG2 Attagene TRANS-FACTORIAL M19 internal marker reporter. In a few lines:
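Transfected HepG2 (GAL4-UAS MRTUs), 24 h compound, TriZol RNA, DNase-treated RT, reporter PCR, FAM label, HpaI digest, CE fluorescence; gain vs DMSO.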

In assay [14] the target is Bile acid receptor (Homo sapiens) (UniProt Q96RI1). As to the kind of experiment: ATG_FXR_TRANS: Attagene TRANS-FACTORIAL HepG2 Assay for Farnesoid X Receptor (FXR) (AID 2282979; active = hit-call score of the fitted dose curve at least 0.9, where 1 is the maximum;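 also: hits raise reporter mRNA above DMSO so AC50 marks FXR activation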). As to conditions: HepG2 Attagene TRANS FXR-GAL4 reporter transcription. The method, boiled down: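 HepG2 cells transiently transfected with reporter constructs in which a chimeric FXR-GAL4 protein drives a GAL4-UAS reporter; 24 h compound exposure. Reporter mRNA measured by RT-PCR, FAM labelling, HpaI digestion and capillary electrophoresis; gain-of-signal versus DMSO.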
Bile acid receptor (Homo sapiens), sequence (Q96RI1 whole entry, looked up, the tested form may be a part): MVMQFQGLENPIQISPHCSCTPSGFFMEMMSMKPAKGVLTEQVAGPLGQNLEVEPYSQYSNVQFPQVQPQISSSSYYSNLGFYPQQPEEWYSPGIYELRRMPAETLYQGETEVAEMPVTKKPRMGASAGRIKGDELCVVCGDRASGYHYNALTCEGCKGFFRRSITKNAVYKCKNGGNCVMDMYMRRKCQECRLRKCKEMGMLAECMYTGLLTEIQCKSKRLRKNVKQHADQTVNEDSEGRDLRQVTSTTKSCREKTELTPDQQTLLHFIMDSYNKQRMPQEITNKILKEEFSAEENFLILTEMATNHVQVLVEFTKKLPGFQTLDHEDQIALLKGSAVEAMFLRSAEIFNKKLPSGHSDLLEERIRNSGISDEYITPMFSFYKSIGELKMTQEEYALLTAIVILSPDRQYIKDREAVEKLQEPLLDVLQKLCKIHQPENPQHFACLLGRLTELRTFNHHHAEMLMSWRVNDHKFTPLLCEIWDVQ

Assay [15] addresses Oxysterols receptor LXR-alpha (Homo sapiens) (UniProt Q13133). As to the kind of experiment: ATG_LXRa_TRANS: Attagene TRANS-FACTORIAL HepG2 Assay for human Liver X Receptor alpha (LXRa) (AID 2282980; active = hit-call score of the fitted dose curve at least 0.9, where 1 is the maximum). As to conditions: HepG2 Attagene TRANS reporter, LXRa transactivation. In a few lines:
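HepG2 cells were transiently transfected with multiplexed reporter units driven by chimeric LXRa–GAL4 fusion proteins, then dosed for 24 h. Reporter mRNA was quantified by RT-PCR, fluorescent labelling and capillary electrophoresis; gain of signal fitted against DMSO baseline.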

The target of assay [16] is Oxysterols receptor LXR-beta (Homo sapiens) (UniProt P55055). Put plainly: ATG_LXRb_TRANS: Attagene TRANS-FACTORIAL HepG2 Assay for human Liver X Receptor beta (LXRb) (AID 2282981; active = hit-call score of the fitted dose curve at least 0.9, where 1 is the maximum). As to conditions: HepG2 Attagene TRANS GAL4-LXRb reporter, mRNA. In a few lines: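 Readout: fluorescent reporter mRNA fragments resolved by capillary electrophoresis after RT-PCR. System: transiently transfected human HepG2, exogenous LXRb-Gal4 chimera driving GAL4-UAS reporter, 24 h dosing. Activity fitted upward against DMSO baseline.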
Oxysterols receptor LXR-beta (Homo sapiens), sequence (P55055 whole entry, looked up, the tested form may be a part): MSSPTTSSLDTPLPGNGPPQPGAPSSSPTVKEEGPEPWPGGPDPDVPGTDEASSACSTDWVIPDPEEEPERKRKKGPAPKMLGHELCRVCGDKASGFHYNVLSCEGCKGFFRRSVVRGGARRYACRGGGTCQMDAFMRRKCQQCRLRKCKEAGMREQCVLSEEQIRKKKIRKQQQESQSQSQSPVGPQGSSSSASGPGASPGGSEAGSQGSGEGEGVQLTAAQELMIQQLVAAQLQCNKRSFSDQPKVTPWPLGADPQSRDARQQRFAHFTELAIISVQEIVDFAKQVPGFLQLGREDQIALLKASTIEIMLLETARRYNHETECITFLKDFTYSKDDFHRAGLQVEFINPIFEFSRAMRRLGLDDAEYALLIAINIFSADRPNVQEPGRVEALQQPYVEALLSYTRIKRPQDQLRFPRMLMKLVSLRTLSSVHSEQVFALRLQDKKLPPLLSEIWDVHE

Assay [17] in a line: ATG_GAL4_TRANS: Attagene TRANS-FACTORIAL HepG2 Assay for GAL4 (Internal Marker) (AID 2282976; active = hit-call score of the fitted dose curve at least 0.9, where 1 is the maximum). As to conditions: HepG2 Attagene TRANS GAL4 internal marker reporter. The method, boiled down:
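HepG2 cells transiently transfected with multiplexed GAL4-UAS reporter constructs were dosed for 24 h. Reporter mRNA was measured by RT-PCR, 6-FAM primer extension, HpaI digestion and capillary electrophoresis, and gain of signal was fitted relative to DMSO.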

The target of assay [18] is Glucocorticoid receptor (Homo sapiens) (UniProt P04150). As to the kind of experiment: ATG_GR_TRANS: Attagene TRANS-FACTORIAL HepG2 Assay for human Glucocorticoid Receptor (GR) (AID 2282978; active = hit-call score of the fitted dose curve at least 0.9, where 1 is the maximum;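 also: activators score as hits since higher reporter transcript over DMSO is fitted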). As to conditions: HepG2 Attagene TRANS GR reporter, mRNA transcription. In a few lines: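 After 24 h incubation with test chemical, transfected HepG2 cells were lysed for RNA; reporter cDNA was amplified, FAM-labelled, HpaI-digested and sized on a capillary analyser. Signal gain relative to DMSO was scored.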

Assay [19] addresses Estrogen receptor (Homo sapiens) (UniProt P03372). Put plainly: ATG_ERa_TRANS: Attagene TRANS-FACTORIAL HepG2 Assay for human Estrogen Receptor alpha (ERa) (AID 2282970; active = hit-call score of the fitted dose curve at least 0.9, where 1 is the maximum). As to conditions: HepG2 Attagene TRANS ERa GAL4 reporter, mRNA. The method, boiled down:
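One of 30 multiplexed endpoints from a HepG2 TRANS system, this one reports ERa-Gal4-driven reporter mRNA. Transcripts were quantified 24 hours post-dosing by fluorescent RT-PCR and capillary electrophoresis, with activity scored as induction over DMSO.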

Molecules are shown by their SMILES. Where “and” joins values, the source holds several entries; their conditions need not be identical. Equal values may be shown once. Results filed as inconclusive are left out. Where a structure was tested more than once in an assay, its records may differ in their call. Calls of active or inactive are those of the source. The calls were made as follows, unless noted: active = hit-call score of the fitted dose curve at least 0.9, where 1 is the maximum; inactive = score below 0.9.

Broadly, the AC50 is the concentration at which the activity in the assay is half-maximal.

X-box-binding protein 1 (Homo sapiens), sequence (P17861 whole entry, looked up, the tested form may be a part): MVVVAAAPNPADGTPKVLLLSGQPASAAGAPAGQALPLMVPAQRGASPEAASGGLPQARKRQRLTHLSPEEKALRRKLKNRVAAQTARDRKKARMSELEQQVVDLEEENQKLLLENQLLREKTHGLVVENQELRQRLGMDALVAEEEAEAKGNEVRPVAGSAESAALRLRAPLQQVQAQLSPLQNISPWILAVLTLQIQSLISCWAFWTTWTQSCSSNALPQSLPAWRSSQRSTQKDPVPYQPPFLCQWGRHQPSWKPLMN
Nuclear receptor subfamily 1 group I member 3 (Homo sapiens), sequence (Q14994 whole entry, looked up, the tested form may be a part): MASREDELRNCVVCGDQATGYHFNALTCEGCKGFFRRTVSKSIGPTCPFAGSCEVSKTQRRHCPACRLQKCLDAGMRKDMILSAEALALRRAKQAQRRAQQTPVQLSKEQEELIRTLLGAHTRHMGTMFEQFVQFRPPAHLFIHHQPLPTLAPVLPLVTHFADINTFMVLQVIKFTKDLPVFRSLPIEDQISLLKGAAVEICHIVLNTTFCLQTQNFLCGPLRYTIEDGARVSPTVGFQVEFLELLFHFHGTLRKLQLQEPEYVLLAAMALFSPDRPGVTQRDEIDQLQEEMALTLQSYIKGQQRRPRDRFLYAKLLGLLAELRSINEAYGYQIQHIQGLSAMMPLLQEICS
Signal transducer and activator of transcription 3 (Homo sapiens), sequence (P40763 whole entry, looked up, the tested form may be a part): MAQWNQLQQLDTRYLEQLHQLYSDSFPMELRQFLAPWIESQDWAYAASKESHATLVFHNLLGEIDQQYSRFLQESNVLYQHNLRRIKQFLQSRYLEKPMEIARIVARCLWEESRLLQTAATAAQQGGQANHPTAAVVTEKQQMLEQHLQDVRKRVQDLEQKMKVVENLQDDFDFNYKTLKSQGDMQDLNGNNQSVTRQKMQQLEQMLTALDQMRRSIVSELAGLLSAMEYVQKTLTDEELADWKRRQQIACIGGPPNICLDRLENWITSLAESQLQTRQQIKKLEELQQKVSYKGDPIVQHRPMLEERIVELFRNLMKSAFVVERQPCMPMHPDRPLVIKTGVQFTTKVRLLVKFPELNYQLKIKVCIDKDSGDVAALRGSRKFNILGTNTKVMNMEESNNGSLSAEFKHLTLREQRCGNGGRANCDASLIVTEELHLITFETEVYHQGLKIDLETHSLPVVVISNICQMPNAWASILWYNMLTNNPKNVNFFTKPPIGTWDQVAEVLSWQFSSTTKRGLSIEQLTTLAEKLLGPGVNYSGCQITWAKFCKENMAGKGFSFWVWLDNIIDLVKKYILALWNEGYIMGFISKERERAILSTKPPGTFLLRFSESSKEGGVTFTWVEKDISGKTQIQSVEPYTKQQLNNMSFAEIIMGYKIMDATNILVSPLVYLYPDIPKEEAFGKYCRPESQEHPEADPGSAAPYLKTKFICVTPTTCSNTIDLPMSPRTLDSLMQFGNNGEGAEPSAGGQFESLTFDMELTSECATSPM
Oxysterols receptor LXR-alpha (Homo sapiens), sequence (Q13133 whole entry, looked up, the tested form may be a part): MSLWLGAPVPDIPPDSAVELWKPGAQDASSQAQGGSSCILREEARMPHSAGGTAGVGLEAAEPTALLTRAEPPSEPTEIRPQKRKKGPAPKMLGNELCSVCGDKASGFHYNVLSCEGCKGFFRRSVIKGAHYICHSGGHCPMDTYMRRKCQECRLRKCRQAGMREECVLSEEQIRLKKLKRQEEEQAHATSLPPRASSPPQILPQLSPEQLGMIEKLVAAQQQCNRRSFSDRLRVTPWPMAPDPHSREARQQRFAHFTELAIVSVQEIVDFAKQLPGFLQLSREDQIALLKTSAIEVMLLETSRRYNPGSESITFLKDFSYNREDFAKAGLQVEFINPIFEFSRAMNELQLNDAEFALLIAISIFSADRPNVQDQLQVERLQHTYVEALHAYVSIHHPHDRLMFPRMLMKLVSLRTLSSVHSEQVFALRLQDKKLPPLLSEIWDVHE
Transcription factor Sp1 (Homo sapiens), sequence (P08047 whole entry, looked up, the tested form may be a part): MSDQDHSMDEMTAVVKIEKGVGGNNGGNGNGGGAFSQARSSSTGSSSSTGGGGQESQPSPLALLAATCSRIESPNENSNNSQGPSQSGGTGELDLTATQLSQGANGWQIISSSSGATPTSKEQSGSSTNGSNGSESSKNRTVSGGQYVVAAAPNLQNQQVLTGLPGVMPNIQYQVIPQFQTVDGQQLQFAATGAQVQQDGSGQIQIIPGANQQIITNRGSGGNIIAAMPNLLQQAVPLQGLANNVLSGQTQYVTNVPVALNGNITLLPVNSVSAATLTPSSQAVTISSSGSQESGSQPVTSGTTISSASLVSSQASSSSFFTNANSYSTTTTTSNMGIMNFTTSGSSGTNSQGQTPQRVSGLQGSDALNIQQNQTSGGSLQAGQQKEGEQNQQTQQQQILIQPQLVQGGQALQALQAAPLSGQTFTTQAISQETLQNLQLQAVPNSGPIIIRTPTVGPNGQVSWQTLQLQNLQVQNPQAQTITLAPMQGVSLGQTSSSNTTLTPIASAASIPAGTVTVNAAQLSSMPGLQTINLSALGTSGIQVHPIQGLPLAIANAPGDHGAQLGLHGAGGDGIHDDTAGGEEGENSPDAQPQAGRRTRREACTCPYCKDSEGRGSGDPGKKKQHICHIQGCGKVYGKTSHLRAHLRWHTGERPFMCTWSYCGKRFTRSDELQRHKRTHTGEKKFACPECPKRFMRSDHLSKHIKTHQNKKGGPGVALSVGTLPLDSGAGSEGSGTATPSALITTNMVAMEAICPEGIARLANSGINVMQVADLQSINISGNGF
Steroid hormone receptor ERR1 (Homo sapiens), sequence (P11474 whole entry, looked up, the tested form may be a part): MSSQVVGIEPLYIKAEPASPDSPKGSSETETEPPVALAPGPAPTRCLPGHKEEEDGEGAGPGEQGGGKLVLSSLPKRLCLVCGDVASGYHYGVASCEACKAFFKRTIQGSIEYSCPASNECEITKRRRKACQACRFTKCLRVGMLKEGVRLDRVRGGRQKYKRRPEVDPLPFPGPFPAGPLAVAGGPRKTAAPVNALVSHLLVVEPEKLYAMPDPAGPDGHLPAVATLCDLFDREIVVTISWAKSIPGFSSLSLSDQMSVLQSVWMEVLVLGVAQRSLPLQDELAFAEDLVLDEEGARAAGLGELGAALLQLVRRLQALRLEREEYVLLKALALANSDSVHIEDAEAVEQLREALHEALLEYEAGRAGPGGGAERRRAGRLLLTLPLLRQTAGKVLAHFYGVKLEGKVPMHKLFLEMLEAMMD
Estrogen receptor (Homo sapiens), sequence (P03372 whole entry, looked up, the tested form may be a part): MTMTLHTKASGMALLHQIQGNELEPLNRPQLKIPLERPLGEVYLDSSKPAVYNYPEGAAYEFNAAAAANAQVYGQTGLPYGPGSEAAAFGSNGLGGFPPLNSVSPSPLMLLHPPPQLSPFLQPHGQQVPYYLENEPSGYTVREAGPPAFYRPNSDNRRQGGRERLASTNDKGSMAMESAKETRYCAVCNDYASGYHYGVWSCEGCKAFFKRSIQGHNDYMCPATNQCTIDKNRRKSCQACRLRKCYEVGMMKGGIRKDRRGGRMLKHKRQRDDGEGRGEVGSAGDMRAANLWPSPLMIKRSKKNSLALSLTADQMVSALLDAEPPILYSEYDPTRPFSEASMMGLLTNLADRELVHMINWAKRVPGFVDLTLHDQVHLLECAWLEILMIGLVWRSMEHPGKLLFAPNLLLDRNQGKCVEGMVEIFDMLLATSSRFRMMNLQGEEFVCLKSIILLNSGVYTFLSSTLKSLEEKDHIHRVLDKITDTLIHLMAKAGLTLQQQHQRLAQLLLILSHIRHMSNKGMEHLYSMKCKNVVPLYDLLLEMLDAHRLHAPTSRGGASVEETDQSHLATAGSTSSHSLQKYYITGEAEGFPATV

Take `O=C(O)C(F)(F)C(F)(F)C(F)(F)C(F)(F)C(F)(F)C(F)(F)C(F)(F)C(F)(F)C(F)(F)C(F)(F)F`: the AC50 is 58.4 µM (active) in assay [1]; 31.9 µM (active) and 13.1 µM (active) in [6]; 95.5 µM (active) in assay [7]; 105 µM (active) and 13.4 µM (active) in assay [8]; 25.7 µM (active) and 16.8 µM (active) in assay [9]; 26.7 µM (active) in assay [12]. In addition, in assay [15], the concentration at half-maximal activity (AC50) was 57.2 µM (active). Moreover, the compound was called inactive in assay [1], in assay [2], in [3], in assay [4], in [5] and in assay [7]. Also, the compound was called inactive in assay [10], in [11], in assay [12], in assay [13], in assay [14] and in assay [15]. The call in [16] was inactive.

In the case of `CNC(=O)O/N=C/C(C)(C)S(C)=O` (stereo not drawn), the outcome in assay [1], in assay [2], in assay [3], in assay [4], in assay [5] and in assay [6] was inactive. The compound was classed as inactive in assay [7], in assay [8], in assay [9], in assay [10], in assay [12] and in assay [17]. Besides, the compound was called inactive in [18] and in assay [16].

As to `O=C(CCl)CCl`, the compound was called inactive in [1], in [4], in assay [5], in assay [7], in assay [8] and in assay [19]. Also, the AC50 is 33.4 µM (active) in assay [2]; 46 µM (active) in [3]; 23.4 µM (active) in assay [6]; 45.4 µM (active) in assay [9]; 48.1 µM (active) in [12].

Turning to `C[C@@H]1C[C@@H]([C@H](O)CC2CC(=O)NC(=O)C2)C(=O)[C@@H](C)C1`, the result in [1], in assay [2], in assay [3], in assay [4], in [5] and in assay [7] was inactive. The outcome in [12], in assay [14], in assay [15] and in assay [16] was inactive. Further, the half-maximal activity concentration (AC50) in assay [6] was 8.48 µM (active) [middle of 4 runs]; in assay [7], 0.191 µM (active); in [12], 89.5 µM (active).
